Among the data in the supplement of paper PMC10849652 are log2 fold change values, retold here.

Targets with a hit are over-represented here; the source holds about 7,900 in all. About 0.6% of all pairs of compound and target were hits.

UniProt Q9NRX5, sequence (Q9NRX5 whole entry, looked up): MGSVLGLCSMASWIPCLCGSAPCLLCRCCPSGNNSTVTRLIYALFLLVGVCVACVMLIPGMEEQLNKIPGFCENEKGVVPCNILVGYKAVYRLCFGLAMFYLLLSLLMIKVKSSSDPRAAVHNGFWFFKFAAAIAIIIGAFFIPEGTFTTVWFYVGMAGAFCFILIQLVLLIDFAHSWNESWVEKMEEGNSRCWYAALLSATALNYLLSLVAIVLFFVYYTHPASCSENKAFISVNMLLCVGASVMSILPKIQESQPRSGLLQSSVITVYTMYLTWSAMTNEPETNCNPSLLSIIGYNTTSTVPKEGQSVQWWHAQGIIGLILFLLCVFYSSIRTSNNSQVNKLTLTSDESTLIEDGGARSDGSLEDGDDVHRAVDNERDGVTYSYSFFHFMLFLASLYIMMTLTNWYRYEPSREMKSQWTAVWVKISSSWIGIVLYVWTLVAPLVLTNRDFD
UniProt Q6NUM9, sequence (Q6NUM9 whole entry, looked up): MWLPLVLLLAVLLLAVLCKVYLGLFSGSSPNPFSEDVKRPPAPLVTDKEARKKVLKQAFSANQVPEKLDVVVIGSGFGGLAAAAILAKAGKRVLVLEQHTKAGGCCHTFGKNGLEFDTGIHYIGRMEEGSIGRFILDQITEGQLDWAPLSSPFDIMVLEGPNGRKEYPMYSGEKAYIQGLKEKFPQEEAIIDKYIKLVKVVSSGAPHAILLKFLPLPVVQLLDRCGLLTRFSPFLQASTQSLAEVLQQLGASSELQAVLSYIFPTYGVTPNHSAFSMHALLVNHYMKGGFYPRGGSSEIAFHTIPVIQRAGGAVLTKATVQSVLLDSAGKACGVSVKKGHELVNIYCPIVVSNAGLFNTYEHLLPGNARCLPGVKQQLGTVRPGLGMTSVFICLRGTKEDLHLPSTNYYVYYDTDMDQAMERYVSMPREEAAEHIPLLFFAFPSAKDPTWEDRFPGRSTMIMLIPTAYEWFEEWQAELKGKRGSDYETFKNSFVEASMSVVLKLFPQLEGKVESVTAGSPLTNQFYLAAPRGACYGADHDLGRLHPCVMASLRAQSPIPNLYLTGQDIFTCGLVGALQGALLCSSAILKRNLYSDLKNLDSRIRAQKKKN
UniProt Q7Z6E9, sequence (Q7Z6E9 whole entry, looked up): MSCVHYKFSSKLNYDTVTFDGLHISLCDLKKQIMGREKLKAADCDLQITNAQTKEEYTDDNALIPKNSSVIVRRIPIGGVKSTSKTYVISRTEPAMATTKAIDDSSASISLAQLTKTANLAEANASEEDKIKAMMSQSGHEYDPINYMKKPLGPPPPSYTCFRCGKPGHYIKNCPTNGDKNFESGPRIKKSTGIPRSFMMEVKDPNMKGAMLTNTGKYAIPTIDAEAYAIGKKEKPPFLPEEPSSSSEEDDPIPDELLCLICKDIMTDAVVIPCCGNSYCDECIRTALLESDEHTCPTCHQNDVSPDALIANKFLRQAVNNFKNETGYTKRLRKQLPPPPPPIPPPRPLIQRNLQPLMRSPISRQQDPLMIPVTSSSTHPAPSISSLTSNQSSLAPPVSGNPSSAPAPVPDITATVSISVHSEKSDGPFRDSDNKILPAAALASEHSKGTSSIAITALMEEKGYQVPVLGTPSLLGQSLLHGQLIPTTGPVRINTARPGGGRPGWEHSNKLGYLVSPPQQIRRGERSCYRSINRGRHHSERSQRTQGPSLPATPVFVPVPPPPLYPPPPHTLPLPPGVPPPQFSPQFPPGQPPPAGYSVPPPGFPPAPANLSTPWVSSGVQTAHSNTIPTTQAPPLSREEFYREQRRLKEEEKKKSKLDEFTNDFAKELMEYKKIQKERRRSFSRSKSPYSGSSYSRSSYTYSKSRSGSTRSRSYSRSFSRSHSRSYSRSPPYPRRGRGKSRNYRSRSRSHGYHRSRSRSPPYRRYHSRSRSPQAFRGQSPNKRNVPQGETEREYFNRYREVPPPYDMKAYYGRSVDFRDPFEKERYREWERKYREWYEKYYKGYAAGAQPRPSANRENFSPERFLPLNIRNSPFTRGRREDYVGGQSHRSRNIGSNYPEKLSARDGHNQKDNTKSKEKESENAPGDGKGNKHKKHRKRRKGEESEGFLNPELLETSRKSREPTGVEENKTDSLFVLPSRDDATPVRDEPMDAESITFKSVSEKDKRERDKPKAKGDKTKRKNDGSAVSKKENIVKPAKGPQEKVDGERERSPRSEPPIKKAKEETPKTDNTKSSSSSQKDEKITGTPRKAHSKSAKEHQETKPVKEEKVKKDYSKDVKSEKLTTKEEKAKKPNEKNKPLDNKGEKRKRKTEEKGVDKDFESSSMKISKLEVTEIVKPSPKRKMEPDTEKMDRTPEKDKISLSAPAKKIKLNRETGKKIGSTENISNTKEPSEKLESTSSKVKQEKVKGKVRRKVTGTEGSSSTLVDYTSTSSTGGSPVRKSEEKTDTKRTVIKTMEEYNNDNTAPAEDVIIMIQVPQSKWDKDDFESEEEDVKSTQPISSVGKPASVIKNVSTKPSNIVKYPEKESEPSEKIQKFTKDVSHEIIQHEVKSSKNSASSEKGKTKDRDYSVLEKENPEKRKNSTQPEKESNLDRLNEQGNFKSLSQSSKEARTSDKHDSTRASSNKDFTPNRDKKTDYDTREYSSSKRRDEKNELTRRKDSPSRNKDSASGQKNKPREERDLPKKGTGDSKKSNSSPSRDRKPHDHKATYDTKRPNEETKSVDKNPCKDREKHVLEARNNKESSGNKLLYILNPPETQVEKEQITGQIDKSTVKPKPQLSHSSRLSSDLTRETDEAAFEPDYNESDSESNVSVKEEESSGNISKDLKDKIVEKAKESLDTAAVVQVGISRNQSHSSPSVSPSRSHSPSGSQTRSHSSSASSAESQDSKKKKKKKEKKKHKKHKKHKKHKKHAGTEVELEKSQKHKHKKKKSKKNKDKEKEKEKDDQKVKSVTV
UniProt P04049, sequence (P04049 whole entry, looked up): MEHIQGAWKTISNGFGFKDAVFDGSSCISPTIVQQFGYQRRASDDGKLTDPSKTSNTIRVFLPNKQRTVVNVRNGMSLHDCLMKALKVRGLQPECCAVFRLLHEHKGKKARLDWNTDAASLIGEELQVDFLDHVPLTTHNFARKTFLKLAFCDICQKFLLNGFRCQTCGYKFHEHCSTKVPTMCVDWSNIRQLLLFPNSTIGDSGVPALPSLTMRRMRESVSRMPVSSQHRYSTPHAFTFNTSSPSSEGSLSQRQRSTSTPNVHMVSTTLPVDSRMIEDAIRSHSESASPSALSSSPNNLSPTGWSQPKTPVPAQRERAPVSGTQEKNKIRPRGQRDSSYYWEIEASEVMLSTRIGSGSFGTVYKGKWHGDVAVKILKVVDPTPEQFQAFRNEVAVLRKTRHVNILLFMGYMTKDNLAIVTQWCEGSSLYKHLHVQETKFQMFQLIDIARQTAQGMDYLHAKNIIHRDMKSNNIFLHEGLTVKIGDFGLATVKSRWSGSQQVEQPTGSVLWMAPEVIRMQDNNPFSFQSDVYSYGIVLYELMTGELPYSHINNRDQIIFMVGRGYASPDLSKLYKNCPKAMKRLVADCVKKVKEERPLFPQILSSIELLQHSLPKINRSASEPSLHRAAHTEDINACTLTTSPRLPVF
UniProt Q9UPN6, sequence (Q9UPN6 whole entry, looked up): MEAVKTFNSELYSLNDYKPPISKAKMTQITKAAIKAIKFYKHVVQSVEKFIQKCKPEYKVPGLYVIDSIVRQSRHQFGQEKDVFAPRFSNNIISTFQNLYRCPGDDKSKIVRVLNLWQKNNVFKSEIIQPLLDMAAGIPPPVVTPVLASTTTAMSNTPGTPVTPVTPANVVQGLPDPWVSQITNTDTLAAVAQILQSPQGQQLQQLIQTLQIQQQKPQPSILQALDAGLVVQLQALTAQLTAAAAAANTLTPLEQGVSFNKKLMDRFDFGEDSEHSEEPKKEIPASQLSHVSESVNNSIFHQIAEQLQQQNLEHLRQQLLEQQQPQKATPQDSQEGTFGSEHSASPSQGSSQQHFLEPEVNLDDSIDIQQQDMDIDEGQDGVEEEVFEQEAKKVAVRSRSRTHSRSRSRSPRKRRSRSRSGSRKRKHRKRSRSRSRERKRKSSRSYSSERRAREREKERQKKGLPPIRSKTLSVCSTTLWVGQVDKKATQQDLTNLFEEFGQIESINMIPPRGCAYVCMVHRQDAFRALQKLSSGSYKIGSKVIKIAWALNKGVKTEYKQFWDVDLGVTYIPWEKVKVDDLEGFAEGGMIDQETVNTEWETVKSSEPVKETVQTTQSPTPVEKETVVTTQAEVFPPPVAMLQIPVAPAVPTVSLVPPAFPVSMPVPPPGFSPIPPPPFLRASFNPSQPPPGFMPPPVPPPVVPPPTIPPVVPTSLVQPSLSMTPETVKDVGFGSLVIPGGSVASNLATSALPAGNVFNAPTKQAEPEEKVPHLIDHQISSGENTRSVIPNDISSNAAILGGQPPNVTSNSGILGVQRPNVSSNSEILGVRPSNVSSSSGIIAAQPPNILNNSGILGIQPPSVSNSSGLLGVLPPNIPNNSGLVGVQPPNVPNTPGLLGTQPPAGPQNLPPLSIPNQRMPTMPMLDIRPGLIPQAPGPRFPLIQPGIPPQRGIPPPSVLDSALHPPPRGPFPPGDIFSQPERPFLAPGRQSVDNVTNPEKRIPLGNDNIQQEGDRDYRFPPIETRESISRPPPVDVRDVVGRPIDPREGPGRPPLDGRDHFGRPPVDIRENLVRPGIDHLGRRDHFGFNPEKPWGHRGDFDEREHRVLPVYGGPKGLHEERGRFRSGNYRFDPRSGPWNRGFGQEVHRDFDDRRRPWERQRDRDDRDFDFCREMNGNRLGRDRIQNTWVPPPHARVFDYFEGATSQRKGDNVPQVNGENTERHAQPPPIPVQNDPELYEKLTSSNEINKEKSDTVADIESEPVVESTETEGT
UniProt O43819, sequence (O43819 whole entry, looked up): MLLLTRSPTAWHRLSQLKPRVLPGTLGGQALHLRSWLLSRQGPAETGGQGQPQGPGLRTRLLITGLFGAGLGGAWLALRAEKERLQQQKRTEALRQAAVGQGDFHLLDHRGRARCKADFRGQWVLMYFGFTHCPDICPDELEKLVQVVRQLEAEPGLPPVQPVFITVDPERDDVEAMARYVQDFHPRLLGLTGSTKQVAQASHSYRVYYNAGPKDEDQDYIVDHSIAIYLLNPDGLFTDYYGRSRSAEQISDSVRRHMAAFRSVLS

Compound in the first test: CC1=C(C=C(C=C1)NC(=O)C2=CC(=CC=C2)C(C)(C)C#N)NC3=CC4=C(C=C3)N=CN(C4=O)C
Description: log2 fold change, soluble protein after heating vs DMSO (PISA); higher = thermal stabilisation; K562 cells, 10 uM, 30 min; active = over 0.2 and 3.5 SD of the protein, either way, in both replicates (recomputed). The method in brief: (§1)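 K562 cells (2×10^6 cells/mL) were treated with 10 μM compound for 30 min, and aliquots were heated for 3 min over 48°C-58°C. Pooled aliquots were extracted in PBS with 0.5% NP-40 at 4°C, and the supernatant after 21,000xg for 90 min was measured by TMTpro 16plex LC-MS/MS with channel sums equalised. Reported thermal stability, relative to control samples and from duplicates, is a log2 fold change.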
SCAMP2 (UniProt H3BUB6): the log2 fold change was -0.349 (inactive).
Same read-out and setting: with SIK3 (UniProt H0Y4E8) the figure was 0.017 (inactive); with SCG3 (UniProt Q8WXD2), 0.134 (inactive); with RCOR3 isoform 3 (UniProt Q9P2K3), -0.12 (inactive).
On the same count and under the same terms, the same measure for SAMD4B (UniProt Q5PRF9): -0.501 (active); for SCAF8 isoform 2 (UniProt Q9UPN6): 0.048 (inactive).
The same measure, in the same setting: the same measure for RBM48 isoform 2 (UniProt Q5RL73): -0.708 (active); for SASH1 (UniProt O94885): 0.046 (inactive); for SCAMP2 (UniProt O15127): -0.032 (inactive).
With RBBP6 (UniProt Q7Z6E9), the log2 fold change is -0.108 (inactive).
Still for that read-out and setting: with RAF1 isoform 2 (UniProt P04049) the figure was 0.317 (inactive).
The same measure, in the same setting: with RPS6KA3 (UniProt P51812) the figure was -0.072 (inactive); with RBM39 (UniProt Q14498), -0.035 (inactive).
For RPAIN isoform 8 (UniProt Q86UA6), the log2 fold change was 0.009 (inactive).
On the same count and under the same terms, with RALY (UniProt Q9UKM9) the figure was 0.091 (inactive); with ROCK1 (UniProt Q13464), 0.003 (inactive); with RECQL (UniProt P46063), 0.028 (inactive).
The same measure, in the same setting: with SH3GLB2 (UniProt Q9NR46) the figure was 0.047 (inactive).
On the same count and under the same terms, with RAB9A (UniProt P51151) the figure was 0.036 (inactive); with RAD50, A0A494C0Y7, -0.005 (inactive).
Take SH2D1B (UniProt O14796): the log2 fold change is -0.781 (inactive).
Consider SLBP (UniProt Q14493), for which the log2 fold change was -0.012 (inactive).
Still for that read-out and setting: the same measure for SERINC1 (UniProt Q9NRX5): 0.044 (inactive); for RAB3IL1 (UniProt E9PK89): -0.069 (inactive).
Same read-out and setting: the same measure for RAP2C (UniProt Q9Y3L5): -0.064 (inactive); for SCO2 (UniProt O43819): -0.487 (active).
On the same count and under the same terms, with RUFY3 isoform 3 (UniProt Q7L099) the figure was -0.085 (inactive).
In the case of RETSAT (UniProt Q6NUM9), the log2 fold change was 0.014 (inactive).
Same read-out and setting: with SEC31A (UniProt O94979) the figure was -0.053 (inactive).
On the same count and under the same terms, with RBIS (UniProt Q8N0T1) the figure was -0.099 (inactive).
Still for that read-out and setting: with SLC12A9 (UniProt Q9BXP2) the figure was -0.007 (inactive); with RNF167 (UniProt Q9H6Y7), 0.037 (inactive); with RCOR1 (UniProt Q9UKL0), -0.061 (inactive).
Consider SEC24A (UniProt O95486), for which the log2 fold change is 0.025 (inactive).

Compound in the next test: CC1=C(C=C(C=C1)NC(=O)C2=CC(=CC=C2)N(C)C)NC(=O)C3=CC=C(C=C3)O
Described as above. The method in brief:
as §1
On to SCAMP2 (UniProt H3BUB6), for which the log2 fold change is 0.043 (inactive).
The same measure, in the same setting: the same measure for SIK3 (UniProt H0Y4E8): 0.18 (inactive); for SCG3 (UniProt Q8WXD2): -0.105 (inactive).
RCOR3 isoform 3 (UniProt Q9P2K3): the log2 fold change was -0.046 (inactive).
The same measure, in the same setting: with SAMD4B (UniProt Q5PRF9) the figure was -0.02 (inactive); with SCAF8 isoform 2 (UniProt Q9UPN6), 0.002 (inactive).
The same measure, in the same setting: the same measure for RBM48 isoform 2 (UniProt Q5RL73): -0.13 (inactive).
Still for that read-out and setting: with SASH1 (UniProt O94885) the figure was -0.013 (inactive); with SCAMP2 (UniProt O15127), -0.032 (inactive).
Regarding RBBP6 (UniProt Q7Z6E9), the log2 fold change was 0.119 (inactive).
Consider RAF1 isoform 2 (UniProt P04049), for which the log2 fold change is 0.056 (inactive).
The same measure, in the same setting: with RPS6KA3 (UniProt P51812) the figure was -0.157 (inactive).
On the same count and under the same terms, the same measure for RBM39 (UniProt Q14498): 0 (inactive); for RPAIN isoform 8 (UniProt Q86UA6): 0.038 (inactive); for RALY (UniProt Q9UKM9): -0.021 (inactive).
Turning to ROCK1 (UniProt Q13464), the log2 fold change is -0.073 (inactive).
Still for that read-out and setting: the same measure for RECQL (UniProt P46063): -0.012 (inactive); for SH3GLB2 (UniProt Q9NR46): -0.052 (inactive).
In the case of RAB9A (UniProt P51151), the log2 fold change was 0.033 (inactive).
Still for that read-out and setting: with RAD50, A0A494C0Y7 the figure was -0.03 (inactive); with SH2D1B (UniProt O14796), 0.013 (inactive).
The same measure, in the same setting: the same measure for SLBP (UniProt Q14493): -0.08 (inactive); for SERINC1 (UniProt Q9NRX5): -0.048 (inactive).
Still for that read-out and setting: with RAB3IL1 (UniProt E9PK89) the figure was -0.037 (inactive); with RAP2C (UniProt Q9Y3L5), 0.052 (inactive); with SCO2 (UniProt O43819), -0.079 (inactive).
Turning to RUFY3 isoform 3 (UniProt Q7L099), the log2 fold change was -0.068 (inactive).
Turning to RETSAT (UniProt Q6NUM9), the log2 fold change was 0.025 (inactive).
Same read-out and setting: the same measure for SEC31A (UniProt O94979): -0.052 (inactive); for RBIS (UniProt Q8N0T1): -0.011 (inactive).
SLC12A9 (UniProt Q9BXP2): the log2 fold change was 0.056 (inactive).
Still for that read-out and setting: the same measure for RNF167 (UniProt Q9H6Y7): 0.008 (inactive); for RCOR1 (UniProt Q9UKL0): -0.089 (inactive).
The same measure, in the same setting: with SEC24A (UniProt O95486) the figure was -0.089 (inactive).

Compound in another test: CC1=CC=C(C=C1)SC2=C3C=C(SC3=CN=C2)C(=O)N
The test is described as above. The method in brief: as §1
For the target SCAMP2 (UniProt H3BUB6), the log2 fold change was -0.166 (inactive).
SIK3 (UniProt H0Y4E8): the log2 fold change is -0.062 (inactive).
The same measure, in the same setting: with SCG3 (UniProt Q8WXD2) the figure was -0.011 (inactive); with RCOR3 isoform 3 (UniProt Q9P2K3), 0.051 (inactive); with SAMD4B (UniProt Q5PRF9), 0 (inactive).
On the same count and under the same terms, the same measure for SCAF8 isoform 2 (UniProt Q9UPN6): -0.03 (inactive); for RBM48 isoform 2 (UniProt Q5RL73): -0.009 (inactive).
The same measure, in the same setting: with SASH1 (UniProt O94885) the figure was 0.024 (inactive); with SCAMP2 (UniProt O15127), 0.046 (inactive); with RBBP6 (UniProt Q7Z6E9), 0.03 (inactive).
RAF1 isoform 2 (UniProt P04049): the log2 fold change was 0.078 (inactive).
Still for that read-out and setting: with RPS6KA3 (UniProt P51812) the figure was 0.021 (inactive); with RBM39 (UniProt Q14498), -0.011 (inactive).
Still for that read-out and setting: with RPAIN isoform 8 (UniProt Q86UA6) the figure was -0.098 (inactive); with RALY (UniProt Q9UKM9), -0.05 (inactive).
For the target ROCK1 (UniProt Q13464), the log2 fold change was -0.016 (inactive).
With RECQL (UniProt P46063), the log2 fold change is 0.011 (inactive).
As to SH3GLB2 (UniProt Q9NR46), the log2 fold change was 0.025 (inactive).
Same read-out and setting: with RAB9A (UniProt P51151) the figure was 0.017 (inactive).
On the same count and under the same terms, with RAD50, A0A494C0Y7 the figure was -0.063 (inactive).
SH2D1B (UniProt O14796): the log2 fold change was -0.01 (inactive).
Same read-out and setting: the same measure for SLBP (UniProt Q14493): 0.019 (inactive); for SERINC1 (UniProt Q9NRX5): 0.372 (inactive); for RAB3IL1 (UniProt E9PK89): 0 (inactive).
Same read-out and setting: with RAP2C (UniProt Q9Y3L5) the figure was -0.03 (inactive); with SCO2 (UniProt O43819), 0.029 (inactive); with RUFY3 isoform 3 (UniProt Q7L099), 0.016 (inactive).
Still for that read-out and setting: the same measure for RETSAT (UniProt Q6NUM9): 0.088 (inactive); for SEC31A (UniProt O94979): 0.015 (inactive); for RBIS (UniProt Q8N0T1): -0.055 (inactive).
Turning to SLC12A9 (UniProt Q9BXP2), the log2 fold change is -0.04 (inactive).
The same measure, in the same setting: with RNF167 (UniProt Q9H6Y7) the figure was -0.041 (inactive); with RCOR1 (UniProt Q9UKL0), 0.037 (inactive); with SEC24A (UniProt O95486), 0 (inactive).
